{"source": "PubChem BioAssay", "note": "Results with a measured potency or affinity are listed apart. The source made the active and inactive calls. No rule for the calls is given here.", "data": [{"assay": "A549 cell cytotoxicity, dose response, cytotoxicity control, plate reader, cherry-pick, antagonist series (AID 743412)", "details": "series mostly up to 26 µM", "values": [{"smiles": "O=C(NCCc1ccccc1)c1ccc2c(c1)OCCO2", "outcome": "inactive"}, {"smiles": "COc1ccc2sc(NC(=O)c3ccco3)nc2c1", "outcome": "inactive"}, {"smiles": "COC(=O)c1ccc2nc(NC(=O)C(C)(C)C)sc2c1", "outcome": "inactive"}, {"smiles": "Cc1ccc(-c2noc(-c3cccs3)n2)cc1", "outcome": "inactive"}, {"smiles": "O=C(Nc1nc2ccccc2s1)c1ccc2sc([C@H]3C[C@H](O)[C@@H](CO)O3)nc2c1", "outcome": "inactive"}, {"smiles": "CCc1nc(Sc2nnnn2-c2ccccc2)c2c3c(sc2n1)CCCC3", "outcome": "inactive"}, {"smiles": "COc1ccc(CC(=O)Nc2cccc(-c3nnc(-c4cccc(C)c4)o3)c2)cc1OC", "outcome": "inactive"}, {"smiles": "Cc1cc(C)c(Cc2c(C)nc3c(C(=O)NCc4ccco4)cnn3c2C)c(C)c1", "outcome": "inactive"}, {"smiles": "Cc1ccc(-c2csc(Nc3ccccn3)n2)cc1", "outcome": "inactive"}, {"smiles": "Cc1ccc(-c2nnc(Nc3ccccc3)o2)cc1", "outcome": "inactive"}, {"smiles": "COc1cc(NC(=O)c2cccs2)c(C(=O)OCC(=O)c2cc(C)n(-c3ccccc3)c2C)cc1OC", "outcome": "inactive"}, {"smiles": "Cc1ccc2nc(NC(=O)CCCC(=O)O)sc2c1", "outcome": "inactive"}, {"smiles": "O=C(Nc1cccnc1)c1cc(-c2ccc3c(c2)OCO3)on1", "outcome": "inactive"}, {"smiles": "CCOC(=O)c1sc(NC(=O)Nc2ccccc2F)nc1C", "outcome": "inactive"}, {"smiles": "Cc1ccc(-c2nc(-c3ccncc3)no2)cc1C", "outcome": "inactive"}, {"smiles": "Cc1ccc(-n2ncc3c(N4CCN(c5ccccc5)CC4)ncnc32)c(C)c1", "outcome": "inactive"}, {"smiles": "CN(C)c1ccc(C(=O)Nc2nc3c(s2)CCCC3)cc1", "outcome": "inactive"}, {"smiles": "c1ccc(-n2nnnc2Sc2ncnc3sc4c(c23)CCCC4)cc1", "outcome": "inactive"}, {"smiles": "O=C(CN1C(=O)c2ccccc2S1(=O)=O)Nc1ncc(Cl)cc1Cl", "outcome": "inactive"}]}, {"assay": "toxicity toward HepG2 liver cells – cell-based, plate reader, cherry-pick, antagonist series, cytotoxicity control, dose response (AID 743416)", "details": "series mostly up to 26 µM", "values": [{"smiles": "O=C1OCCC1Sc1nnc(-c2ccc(Cl)cc2Cl)o1", "note": "(configuration not stated)", "outcome": "inactive"}, {"smiles": "O=C(O)c1ccc(N/N=C/c2ccc3ncccc3c2)cc1", "outcome": "inactive"}, {"smiles": "COC(=O)c1ccc2nc(-c3cccc(N)c3)cn2c1", "outcome": "inactive"}, {"smiles": "Cc1ccc(-c2nc(-c3ccncc3)no2)c(Cl)c1", "outcome": "inactive"}, {"smiles": "CCc1nc(Sc2nnnn2-c2ccccc2)c2c3c(sc2n1)CCCC3", "outcome": "inactive"}, {"smiles": "COc1cc(NC(=O)c2cccs2)c(C(=O)OCC(=O)c2cc(C)n(-c3ccccc3)c2C)cc1OC", "outcome": "inactive"}, {"smiles": "Cc1ccc2nc(NC(=O)CCCC(=O)O)sc2c1", "outcome": "inactive"}, {"smiles": "O=C(Nc1cccnc1)c1cc(-c2ccc3c(c2)OCO3)on1", "outcome": "inactive"}]}]}
